The structures appear in SMILES notation. About 840 (25%) of roughly 3,400 compounds were called active. Inconclusive results (about 11%) are left out. Not all results are given here. Measured potencies and affinities stand elsewhere. A number with no mark means an inactive call.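 Rule for the calls: active = fitted half-maximal concentration of signal decrease at or below twice the sample's top tested concentration; inconclusive = flat curve between -70 and -30 percent, or poor fit; inactive = flat within 30 percent, signal rise, or potency above limit.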

A short description of the test: T. gondii growth inhibition with IFN-gamma, dose response, cell-based, ME49Luc, HeLa, luciferase, 72 h (AID 1259418). Conditions: T. gondii ME49Luc in IFN-y HeLa, active compounds read low, -100% = high-dose IFN-γ control wells; at 19.5 µM unless noted.
As to `COc1ccc(-c2nc3c(s2)CN(S(=O)(=O)c2ccc(F)cc2F)CC3)cc1`, the max activity was 13% [at 5 µM].

Take `COC(=O)c1cccc(NC(=O)Nc2ccc(-c3nc(-c4cc(C)ccc4C)co3)cc2)c1`: the max activity is 11.4% [at 5 µM].

As to `CCc1cc(C2CCCN2C(=O)Cn2nc(C(F)(F)F)cc2C)on1` (stereo not drawn), the max activity is -8.33% [at 5 µM].

Consider `Cc1ccccc1-c1nc(CN2CCN(C(=O)Nc3cccc(C)c3C)CC2)c(C)o1`, for which the max activity was -5.68% [at 2.6 µM].

As to `COCCCNC(=O)Cn1c(=O)c(S(=O)(=O)c2ccccc2)cc2cc(C)ccc21`, the max activity is 5.8% [at 2.6 µM].

On to `Cc1ccc(NC(=O)Nc2ccc(-c3nc(-c4cccc(Br)c4)co3)cc2)cc1`, for which the max activity is 18.1% [at 0.16 µM].

As to `Cc1ccc(-c2ccc(OCCNC(=O)c3sc(-c4ccccc4)nc3C)nn2)cc1`, the max activity was 10.9% [at 2.6 µM].

With `COc1ccc(NC(=O)N2CCc3nc(-c4ccccc4)sc3C2)c(OC)c1`, the max activity is 19.6% [at 10 µM].

Take `Cc1cc(C2CCCN2C(=O)c2cc(C(F)(F)F)nn2C)on1` (stereo not drawn): the max activity was 8.24% [at 1.35 µM].

Turning to `Cc1nc(-c2ccc(F)cc2)sc1-c1ccc(SCc2ccccn2)nn1`, the max activity was 11.9%.

Turning to `Cc1ccccc1NC(=O)N1C[C@H]2C[C@H](C(=O)NC3CCC3)[C@@H](C1)O2`, the max activity was 41.9%.

In the case of `Cc1ccc(-c2coc(-c3ccc(NC(=O)Cc4ccccc4C)cc3)n2)cc1`, the max activity was 19%.

`COc1ccc(C(=O)Nc2ccc(-c3nc(-c4ccc(C)cc4C)co3)cc2)cc1`: the max activity is 25.2% [at 0.35 µM].

On to `COc1cc(NC(=O)Nc2ccc(-c3nc(-c4cc(C)ccc4C)co3)cc2)cc(OC)c1`, for which the max activity is 6.94% [at 0.08 µM].

On to `COc1ccc(NC(=O)Nc2ccc(-c3nc(-c4ccc(C)cc4C)co3)cc2)cc1`, for which the max activity is -20.8% [at 0.16 µM].

On to `COc1cc(OC)cc(C(=O)Nc2ccc(-c3nc(-c4cc(C)ccc4C)co3)cc2)c1`, for which the max activity is 19.3% [at 0.16 µM].

As for `COc1ccc(-c2nc3c(s2)CN(S(=O)(=O)c2ccc(C(C)(C)C)cc2)CC3)cc1`, the max activity is 5.19%.

Turning to `COc1ccc(-c2nc(Nc3ccccc3C)c3ccccc3n2)cc1`, the max activity was -9.66% [at 10 µM].

On to `COc1ccc(CCNc2ncnc3c2cnn3-c2ccccc2)cc1OC`, for which the max activity is 24.5% [at 5 µM].

Take `CCSc1ccc2c(c1)N(CCCN1CCN(C)CC1)c1ccccc1S2`: the max activity is 26.9%.

As to `CCOC(=O)Cc1ccc(NC(=O)Nc2ccc(-c3nc(-c4ccccc4)co3)cc2)cc1`, the max activity was 9.92% [at 2.6 µM].

With `COc1cccc(-c2ccc(C3[C@H]4CNC[C@@H]3N4Cc3nccs3)cc2)c1` (stereo partly drawn), the max activity was 51.8% [at 21 µM].

`OC[C@@H]1[C@@H](c2ccc(-c3cccnc3)cc2)[C@@H]2CN(Cc3ccccn3)CCCCN12`: the max activity is -5.02% [at 1.2 µM].

For the compound `Fc1cccc(-c2ccc(C3[C@H]4CNC[C@@H]3N4Cc3ccccn3)cc2)c1` (stereo partly drawn), the max activity was 18.9% [at 5 µM].

In the case of `COc1cc(CN2C[C@@H]3N[C@H](C2)C3c2ccc(-c3ccc(C#N)cc3)cc2)cc(OC)c1` (stereo partly drawn), the max activity is 27% [at 10 µM].

Take `OC[C@@H]1[C@@H](c2ccc(-c3cccc(F)c3)cc2)[C@@H]2CN(Cc3cncnc3)CCCCN12`: the max activity was 12.9%.

`O=C(c1cccs1)N1CCC2(CC1)Nc1cc(F)ccc1-n1cccc12`: the max activity was 9.34% [at 0.68 µM].

For the compound `O=C(CCC1Nc2c3ccccc3nc(=S)n2C1=O)NCCN1CCC(Cc2ccccc2)CC1` (stereo not drawn), the max activity is 54.5% [at 10 µM].

For `CCc1ccc2c(c1)cc(S(=O)(=O)c1ccccc1)c(=O)n2CC(=O)NCCCOC`, the max activity is 8.62% [at 10 µM].

In the case of `COCCN1CCc2nc(SCc3nc(-c4ccccc4OC)oc3C)[nH]c(=O)c2C1`, the max activity was 14.3% [at 5 µM].

For the compound `COc1cc(-c2noc(-c3nnn(Cc4nc(-c5ccccc5)oc4C)c3C)n2)ccc1OC(C)C`, the max activity was 9.04% [at 0.16 µM].

Take `CSc1cccc(NC(=O)N2CCc3nc(-c4ccc(C)cc4)sc3C2)c1`: the max activity is 42.8% [at 10 µM].

Consider `O=C(Nc1ccc(-c2nc(-c3ccccc3)co2)cc1)c1ccccc1Cl`, for which the max activity is 40%.

As for `Cn1nccc1C(=O)N1CCC2(CC1)Nc1cc(F)ccc1-n1cccc12`, the max activity is -9.01%.

With `c1csc(-c2cc(NC3CCNCC3)nc3[nH]ccc23)n1`, the max activity is 35.6% [at 5 µM].

For `Fc1cccc(CSc2nc(Nc3ccc4c(c3)OCO4)c3ccccc3n2)c1`, the max activity was 11.5%.

In the case of `Fc1ccc(Nc2nc(SCc3ccccc3F)nc3ccccc23)cc1`, the max activity was 12.5%.

`COc1cc(Nc2nc(SCc3ccccc3Cl)nc3ccccc23)cc(OC)c1OC`: the max activity is 11% [at 0.68 µM].

As for `Clc1ccc(CSc2nc(Nc3ccc4c(c3)OCO4)c3ccccc3n2)cc1`, the max activity is 5.7% [at 2.6 µM].

As to `CCc1ccc(-c2noc(-c3nnn(Cc4nc(-c5ccccc5)oc4C)c3C)n2)cc1`, the max activity is 20.7%.

For the compound `Cc1ccc(NC(=O)Nc2ccc(-c3nc(-c4ccc(C)cc4C)co3)cc2)cc1`, the max activity is 46.2%.

In the case of `Cc1ccc(CNC2=NCCNC23CCN(S(=O)(=O)c2ccc(CC(C)C)cc2)CC3)cc1`, the max activity is 13.1% [at 10 µM].

Turning to `Cc1ccccc1CNC1=NCCNC12CCN(S(=O)(=O)c1ccc(CC(C)C)cc1)CC2`, the max activity is 13.3% [at 2.6 µM].

As to `CC(C)Cc1ccc(S(=O)(=O)N2CCC3(CC2)NCCN=C3NCc2cc(F)cc(F)c2)cc1`, the max activity is 20.3%.

As for `COc1ccc(NC(=O)N2CCc3nc(-c4ccccc4)sc3C2)cc1OC`, the max activity is -8.38% [at 0.35 µM].

With `Cc1nc(OCC(=O)Nc2ccc(Br)cc2)c2ccccc2n1`, the max activity is 28% [at 1.35 µM].

`Cc1ccc(C)c(NC(=O)COc2nc(C)nc3ccccc23)c1`: the max activity was 15.8% [at 10 µM].

As to `N#CCSC1=Nc2ccccc2C2=NC(CCC(=O)NCc3ccccc3)C(=O)N12` (stereo not drawn), the max activity is 72.9%.

Source of the values: PubChem BioAssay AID1259418 (Broad Institute, 2018).
